Source: PubChem BioAssay (EPA / NIEHS)
Records with an inconclusive call do not appear. The source made the active and inactive calls. Rule for the calls: active = hit-call score of the fitted dose curve at least 0.9, where 1 is the maximum; inconclusive = response in the unintended direction; inactive = score below 0.9.

System: zebrafish Estrogen Receptor (ESR2B), gene 317733
Assay: ATG_zfER2b_XSP1: Attagene TRANS-FACTORIAL Multi-Species (XSP1) HepG2 Assay for zebrafish Estrogen Receptor (ESR2B) (AID 2283773)
Method in brief: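 Medium contained 3 nM 6-alpha-fluorotestosterone. Reporter mRNA induction by exogenous zebrafish ER2b-Gal4 chimera was read 24 h post-dose in transiently transfected HepG2 cells, using RT-PCR, fluorescent labelling, HpaI digestion and capillary electrophoresis.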

**Q.** With `CC(C)(c1cc(Br)c(O)c(Br)c1)c1cc(Br)c(O)c(Br)c1` as the compound, how does the outcome read?
**A.** inactive

**Q.** With `Cc1c2ccccc2c(C)c2c1ccc1ccccc12` as the compound, how does the AC50 read?
**A.** 16900 nM (active)

**Q.** With `C[C@]12CC[C@@H]3c4ccc(O)cc4CC[C@H]3[C@@H]1CCC2=O` as the compound, how does the AC50 read?
**A.** 3.05 nM (active)

**Q.** Which AC50 does the source give for `CC/C(=C(/CC)c1ccc(O)cc1)c1ccc(O)cc1` here?
**A.** 0.0671 nM (active)

System: frog Estrogen Receptor (ESR2), gene 100174814
Assay: ATG_frER2_XSP1: Attagene TRANS-FACTORIAL Multi-Species (XSP1) HepG2 Assay for frog Estrogen Receptor (ESR2) (AID 2283774)
Method in brief: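 Reporter mRNA from a multiplexed TRANS system, measured by RT-PCR with fluorescent labelling and capillary electrophoresis, 24 hours after chemical exposure. Human HepG2 liver cells carried exogenous frog ER-Gal4 chimera; medium included 3 nM 6-alpha-fluorotestosterone; increases versus DMSO analysed.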

**Q.** For `CC(C)(c1cc(Br)c(O)c(Br)c1)c1cc(Br)c(O)c(Br)c1`, which AC50 is on record?
**A.** 11.8 µM (active)

**Q.** For `Cc1c2ccccc2c(C)c2c1ccc1ccccc12`, which AC50 is on record?
**A.** 9 µM (active)

**Q.** With `C[C@]12CC[C@@H]3c4ccc(O)cc4CC[C@H]3[C@@H]1CCC2=O` as the compound, how does the AC50 read?
**A.** 0.00632 µM (active)

**Q.** For `CC/C(=C(/CC)c1ccc(O)cc1)c1ccc(O)cc1`, which AC50 is on record?
**A.** 7.8e-05 µM (active)

System: not listed separately
Assay: ACEA_AR_agonist_AUC_viability: ACEA Biosciences xCELLigence Real-Time Cell Analysis on Androgen Receptor Agonism for Viability (AID 2283775);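 for AC50: viability read 80 hours after compound addition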
Method in brief: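 22Rv1 cells; impedance growth kinetics; 8-pt 1:4 dilutions from 100 uM top final, ≤0.5% DMSO; n = 2; 80 h read; AUC viability, loss-of-signal vs DMSO.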

**Q.** For `O=C1CCC(C2CCCCC2)CC1`, which AC50 is on record?
**A.** 50 µM (active)

**Q.** With `O=C(OCCCCCCOC(=O)c1ccccc1)c1ccccc1` as the compound, how does the AC50 read?
**A.** 74 µM (active)

**Q.** Which AC50 does the source give for `O=C(Nc1ccc(Cl)cc1)Nc1ccc(Cl)c(Cl)c1` here?
**A.** 6.35 µM (active)

**Q.** Which AC50 does the source give for `COc1cc(C(=O)NC2CCN(C)CC2)ccc1Nc1ncc2c(n1)N(C1CCCC1)CC(F)(F)C(=O)N2C` here?
**A.** 0.00301 µM (active)

**Q.** For `O=C(O)c1ccccc1-n1cc(C(=O)O)c(=O)c2cc(Nc3c(F)cc(F)cc3Cl)c(Cl)cc21`, which outcome is on record?
**A.** inactive

**Q.** For `Cc1ccc2oc(CN(Cc3ccccc3)C(=O)Nc3c(F)cc(F)cc3F)c(-c3ccc(Cl)cc3)c2c1`, which AC50 is on record?
**A.** 9.77 µM (active)

**Q.** With `O=c1c(-c2ccc(O)cc2)coc2cc(O)cc(O)c12` as the compound, how does the AC50 read?
**A.** 62.9 µM (active)

**Q.** For `CCCCCCCCOC(=O)c1cc(O)c(O)c(O)c1`, which AC50 is on record?
**A.** 35.3 µM (active)

**Q.** Which AC50 does the source give for `O=C(O)Cc1cc(I)c(Oc2ccc(O)c(I)c2)c(I)c1` here?
**A.** 22 µM (active)

**Q.** For `CN1C(=O)N(c2ccccc2Br)Cc2cnc(Nc3ccc4c(c3)OCC(CO)O4)nc21` (stereo not given), which AC50 is on record?
**A.** 20.5 µM (active)

**Q.** With `c1ccc(C[n+]2cccc3ccccc32)cc1` as the compound, how does the AC50 read?
**A.** 50 µM (active)

**Q.** With `CC(C)(c1cc(Br)c(O)c(Br)c1)c1cc(Br)c(O)c(Br)c1` as the compound, how does the AC50 read?
**A.** 25 µM (active)

**Q.** For `CC1=CC(=O)/C(=C(/C)O)C(=O)O1`, which outcome is on record?
**A.** inactive

**Q.** For `CC[C@@H]1C[C@H](N(Cc2cc(C(F)(F)F)cc(C(F)(F)F)c2)C(C)=O)c2cc(C(F)(F)F)ccc2N1C(=O)OC(C)C`, which outcome is on record?
**A.** inactive

**Q.** With `CCCCOC(=O)CC(CC(=O)OCCCC)(OC(C)=O)C(=O)OCCCC` as the compound, how does the outcome read?
**A.** inactive

**Q.** With `COc1ccc2cc(S(=O)(=O)N[C@H](CC(=O)N[C@H](Cc3ccc(CN4[C@H](C)CCC[C@@H]4C)cc3)C(=O)N(C)C(C)C)c3ccc4c(c3)OCO4)ccc2c1` as the compound, how does the AC50 read?
**A.** 9.68 µM (active)

**Q.** With `Cc1occc1C(=O)Nc1ccc(C(=O)N2CCC(F)(F)/C(=C\C(=O)N3CCC(N4CCCCC4)CC3)c3ccccc32)cc1` as the compound, how does the AC50 read?
**A.** 31.2 µM (active)

**Q.** With `C[C@]12CC[C@@H]3c4ccc(O)cc4CC[C@H]3[C@@H]1CC[C@H]2O` as the compound, how does the AC50 read?
**A.** 90.7 µM (active)

**Q.** With `O=c1ccc2ccccc2o1` as the compound, how does the outcome read?
**A.** inactive

**Q.** With `CC(C)(C)c1csc(-c2cc3cc(OCc4ccccc4CC(=O)O)ccc3o2)n1` as the compound, how does the AC50 read?
**A.** 21.1 µM (active)

**Q.** Which AC50 does the source give for `Cc1oc2c(NC(=O)c3c(Cl)cccc3Cl)cccc2c1C(C)(C)O` here?
**A.** 22.8 µM (active)

**Q.** Which AC50 does the source give for `CC(C)(C)c1cc(/C=C2\SC(N)=NC2=O)cc(C(C)(C)C)c1O` here?
**A.** 13.5 µM (active)

**Q.** With `Cc1c2ccccc2c(C)c2c1ccc1ccccc12` as the compound, how does the AC50 read?
**A.** 50 µM (active)

**Q.** Which outcome does the source give for `C[C@]12CC[C@@H]3c4ccc(O)cc4CC[C@H]3[C@@H]1CCC2=O` here?
**A.** inactive

**Q.** Which AC50 does the source give for `O=c1[nH]sc2ccccc12` here?
**A.** 14.1 µM (active)

**Q.** Which AC50 does the source give for `CN(C[C@@H](CC[N+]12CCC(C3CCCCC3)(CC1)CC2)c1ccc(Cl)c(Cl)c1)C(=O)c1cc(C(F)(F)F)cc(C(F)(F)F)c1` here?
**A.** 5.81 µM (active)

**Q.** Which AC50 does the source give for `NC(=O)c1nc(-c2cccc(-c3cc(F)ccc3OCC(F)(F)C(F)(F)F)c2)n[nH]1` here?
**A.** 24.6 µM (active)

**Q.** For `Oc1ccccc1`, which outcome is on record?
**A.** inactive

**Q.** Which AC50 does the source give for `Cc1cc(F)ccc1-c1cc(N2CC[C@@H](O)[C@H]2CO)ncc1N(C)C(=O)C(C)(C)c1cc(C(F)(F)F)cc(C(F)(F)F)c1` here?
**A.** 8.51 µM (active)

**Q.** Which outcome does the source give for `CCCCCCCCCCCCO` here?
**A.** inactive

**Q.** Which AC50 does the source give for `OC12N=C(c3ccccc3)SC1Cc1cc(Cl)ccc12` (stereo not given) here?
**A.** 83.3 µM (active)

**Q.** For `O=C(O)Cn1c(=O)n(Cc2ccc(Br)cc2F)c(=O)c2ccc(Cl)cc21`, which outcome is on record?
**A.** inactive

**Q.** Which AC50 does the source give for `CC/C(=C(/CC)c1ccc(O)cc1)c1ccc(O)cc1` here?
**A.** 21.3 µM (active)

**Q.** With `Clc1ccccc1C(c1ccccc1)(c1ccccc1)n1ccnc1` as the compound, how does the AC50 read?
**A.** 16.9 µM (active)

**Q.** Which AC50 does the source give for `CCCCCCCCOc1ccc(C(=O)c2ccccc2)c(O)c1` here?
**A.** 68.2 µM (active)

**Q.** For `O=C1c2ccccc2C(=O)N1CCc1noc(-c2ccc(CN3CCCCCC3)s2)n1`, which AC50 is on record?
**A.** 13.2 µM (active)

**Q.** Which AC50 does the source give for `CCCCOC(=O)c1ccc(O)cc1` here?
**A.** 69.5 µM (active)
